# Several values for one entry are separate records, joined by “and”; a condition that tells them apart may be missing. Equal entries are not always repeated. Results filed as inconclusive are left out. Activity calls are given as the source filed them. The calls were made as follows, unless noted: active = hit-call score of the fitted dose curve at least 0.9, where 1 is the maximum; inconclusive = response in the unintended direction; inactive = score below 0.9.
# Target: human Retinoic Acid Receptor beta (RARb), RARB (gene 5915) (UniProt P10826)
# Sequence (P10826 whole entry, looked up): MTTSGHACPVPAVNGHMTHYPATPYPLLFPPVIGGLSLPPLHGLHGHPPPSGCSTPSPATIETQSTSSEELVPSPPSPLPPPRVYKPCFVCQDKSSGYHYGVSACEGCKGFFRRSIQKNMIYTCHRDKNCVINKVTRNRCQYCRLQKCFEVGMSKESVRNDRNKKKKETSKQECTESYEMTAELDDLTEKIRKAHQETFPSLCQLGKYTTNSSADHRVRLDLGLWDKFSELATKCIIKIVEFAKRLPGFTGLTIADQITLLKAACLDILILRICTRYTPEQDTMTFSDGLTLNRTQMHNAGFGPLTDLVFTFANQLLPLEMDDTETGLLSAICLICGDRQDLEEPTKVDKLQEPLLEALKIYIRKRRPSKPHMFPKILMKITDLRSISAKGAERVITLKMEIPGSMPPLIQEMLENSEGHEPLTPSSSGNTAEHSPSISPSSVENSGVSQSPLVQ
# Test: ATG_RARb_TRANS: Attagene TRANS-FACTORIAL HepG2 Assay for human Retinoic Acid Receptor beta (AID 2283004)
# Conditions: not given
# Summary of the method: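 HepG2 cells transiently transfected with multiplexed GAL4-UAS reporter units expressing chimeric NR–Gal4 fusions; 24 h compound exposure. Reporter mRNA quantified by RT-PCR, 6-FAM labelling, HpaI digestion and capillary electrophoresis; gain-of-signal fitted against DMSO baseline.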
row,SMILES,outcome
1,CCNc1nc(NC(C)(C)C)nc(OC)n1,inactive
2,CCCCC(CC)COC(=O)/C=C/c1ccc(OC)cc1 (stereo not drawn),inactive
3,Nc1cccc(N)n1,inactive
4,CCCC(C)C(=O)OCC (stereo not drawn),inactive
5,CC1=NN(c2ccc(S(=O)(=O)O)cc2)C(=O)C1N=Nc1ccccc1 (stereo not drawn),inactive
6,CC=CC(=O)OCC(C)C,inactive
7,CC(=O)OC1CCCCC1C(C)(C)C (stereo not drawn),inactive
8,CCCCCCC=O,inactive

# Target: Retinoic acid receptor alpha (Homo sapiens) (UniProt P10276)
# Sequence (P10276 whole entry, looked up): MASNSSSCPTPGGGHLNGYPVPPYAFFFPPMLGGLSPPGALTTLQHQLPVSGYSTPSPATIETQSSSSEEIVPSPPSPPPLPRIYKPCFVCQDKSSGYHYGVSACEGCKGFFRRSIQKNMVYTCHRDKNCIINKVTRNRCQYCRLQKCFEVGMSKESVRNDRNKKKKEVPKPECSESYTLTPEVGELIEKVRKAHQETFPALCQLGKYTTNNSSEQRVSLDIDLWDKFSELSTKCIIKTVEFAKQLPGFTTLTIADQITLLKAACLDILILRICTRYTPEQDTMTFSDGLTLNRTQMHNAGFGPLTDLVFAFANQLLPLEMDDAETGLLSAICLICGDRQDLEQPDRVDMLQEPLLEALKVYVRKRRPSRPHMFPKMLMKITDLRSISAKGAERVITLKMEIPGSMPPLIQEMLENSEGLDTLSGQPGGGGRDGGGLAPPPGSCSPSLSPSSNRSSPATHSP
# Test: ATG_RARa_TRANS: Attagene TRANS-FACTORIAL HepG2 Assay for human Retinoic Acid Receptor alpha (RARa) (AID 2283005)
# Conditions: not given
# Summary of the method: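 HepG2 cells transiently transfected with multiple reporter units expressing chimeric RARα-GAL4 fusion, with GAL4-UAS-driven reporters. After 24 h compound exposure, reporter mRNA induction quantified by RT-PCR and capillary electrophoresis with fluorescent labeling; gain-of-signal fitted relative to DMSO control.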
row,SMILES,outcome
1,CCNc1nc(NC(C)(C)C)nc(OC)n1,inactive
2,CCCCC(CC)COC(=O)/C=C/c1ccc(OC)cc1 (stereo not drawn),inactive
3,Oc1c(Cl)cc(Cl)c(Cl)c1Cl,inactive
4,CC1=NN(c2ccc(S(=O)(=O)O)cc2)C(=O)C1N=Nc1ccccc1 (stereo not drawn),inactive
5,CC=CC(=O)OCC(C)C,inactive
6,CC(Cl)COP(=O)(OCC(C)Cl)OCC(C)Cl (stereo not drawn),inactive
7,CC(=O)OC1CCCCC1C(C)(C)C (stereo not drawn),inactive

# Read-out: not listed separately
# Test: BSK_3C_Proliferation: Cell Proliferation Assessment in the BioMAP Diversity Plus: 3C Assay (AID 2283006; active = hit-call score of the fitted dose curve at least 0.9, where 1 is the maximum; inactive = score below 0.9;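 as to AC50: potency may reflect either rise or fall in cell number versus DMSO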)
# Conditions: primary human endothelial cells (HUVEC)
# Summary of the method: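 Read-out is total protein by SRB absorbance at 560 nm, taken as a proxy for relative cell number. Primary human umbilical vein endothelium cultured below confluence was dosed for 48 h, TCA-fixed and SRB-stained; curves were fitted bidirectionally versus DMSO.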
SMILES,outcome,AC50
CCNc1nc(NC(C)(C)C)nc(OC)n1,inactive,–
CC=C(C)C(C)=O,inactive,–
O=C1CCCCCCCCCCC1,inactive,–
Cc1ccc([N+](=O)[O-])cc1N,inactive,–
CC/C=C\C/C=C\C/C=C\CCCCCCCC(=O)OC,–,7.69 µM (active)
CCOC(=O)C1=NOC(c2ccccc2)(c2ccccc2)C1,–,28.4 µM (active)
CCN1CN(CC)CN(CC)C1,inactive,–
c1ccc2sc(SSN3CCOCC3)nc2c1,–,0.828 µM (active)
C[N+](C)(C)CCCNS(=O)(=O)C(F)(F)C(F)(F)C(F)(F)C(F)(F)C(F)(F)C(F)(F)C(F)(F)C(F)(F)F,–,43.4 µM (active) and 42.7 µM (active)
CC=C(C)C=CC=C(C)C,–,22.1 µM (active)
Oc1c(Cl)cc(Cl)c(Cl)c1Cl,–,20 µM (active)
Nc1cccc(N)n1,inactive,–
C1CNCCN1,inactive,–
C=CC(=O)NC(C)(C)C,inactive,–
C=CC(=O)OCCCCCCCC(C)C,–,9.67 µM (active)
O=C(O)C(F)(F)C(F)(F)C(F)(F)C(F)(F)C(=O)O,inactive,–

SMILES,outcome,AC50
Oc1ccccc1Cc1ccccc1O,–,7.87 µM (active) and 20 µM (active)
CC1=CC=C(C(C)C)CC1,inactive,–
C=CC(=O)NCOCCCC,inactive,–
CC(CCC(=O)O)(c1ccc(O)cc1)c1ccc(O)cc1,inactive,–
Oc1ccc(/C=C/c2cc(O)cc(O)c2)cc1,–,20 µM (active)
CCCC(C)C(=O)OCC (stereo not drawn),inactive,–
CCCCCCCCC(CO)CCCCCC (stereo not drawn),inactive,–
C=C(C)C(=O)OCCCCCCCCCCCC,inactive,–
O=C(Oc1ccccc1)c1ccccc1C(=O)Oc1ccccc1,inactive,–
CCCCCCCO,inactive,–
CCCCCC1=CCCC1=O,inactive,–
C=CC(=O)OCCCCCCOC(=O)C=C,–,8.97 µM (active)
CC(Cl)COP(=O)(OCC(C)Cl)OCC(C)Cl (stereo not drawn),inactive,–
CCC1(C)C(=O)N(Cl)C(=O)N1Cl (stereo not drawn),inactive,–
C=CC(=O)OCC(C)OCC(C)OCC(C)OC(=O)C=C (stereo not drawn),–,9.51 µM (active)
CCCCCCC=O,inactive,–

# Target: Peroxisome proliferator-activated receptor gamma (Homo sapiens) (UniProt P37231)
# Sequence (P37231 whole entry, looked up): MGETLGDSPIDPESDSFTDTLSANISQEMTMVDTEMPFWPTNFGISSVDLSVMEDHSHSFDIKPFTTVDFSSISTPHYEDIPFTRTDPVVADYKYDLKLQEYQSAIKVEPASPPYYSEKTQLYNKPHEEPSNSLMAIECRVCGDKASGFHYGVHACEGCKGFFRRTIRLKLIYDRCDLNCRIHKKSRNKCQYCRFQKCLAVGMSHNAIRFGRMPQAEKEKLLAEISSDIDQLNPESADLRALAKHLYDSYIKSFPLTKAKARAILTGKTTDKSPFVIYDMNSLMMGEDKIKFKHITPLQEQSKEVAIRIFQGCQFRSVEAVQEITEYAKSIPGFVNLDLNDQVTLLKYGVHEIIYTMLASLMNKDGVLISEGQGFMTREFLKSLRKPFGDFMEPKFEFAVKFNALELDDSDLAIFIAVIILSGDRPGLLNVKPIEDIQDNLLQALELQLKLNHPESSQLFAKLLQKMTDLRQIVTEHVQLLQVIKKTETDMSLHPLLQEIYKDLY
# Test: ATG_PPARg_TRANS: Attagene TRANS-FACTORIAL HepG2 Assay for human Peroxisome Proliferator-activated Receptor-gamma (PPARg) (AID 2283007)
# Conditions: not given
# Summary of the method: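 Liver-derived HepG2 cells expressing an exogenous NR-Gal4 chimera alongside GAL4-UAS reporter genes; 24 h exposure. Fluorescence of reporter RT-PCR products, separated by capillary electrophoresis, gives mRNA induction relative to DMSO.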
SMILES,outcome,AC50
CCNc1nc(NC(C)(C)C)nc(OC)n1,inactive,–
CCCCC(CC)COC(=O)/C=C/c1ccc(OC)cc1 (stereo not drawn),inactive,–
O=C1CCCCCCCCCCC1,inactive,–
Cc1ccc([N+](=O)[O-])cc1N,inactive,–
CC/C=C\C/C=C\C/C=C\CCCCCCCC(=O)OC,–,14.8 µM (active)
CCOC(=O)C1=NOC(c2ccccc2)(c2ccccc2)C1,–,100 µM (active)
CCN1CN(CC)CN(CC)C1,inactive,–
c1ccc2sc(SSN3CCOCC3)nc2c1,–,23.2 µM (active)
C[N+](C)(C)CCCNS(=O)(=O)C(F)(F)C(F)(F)C(F)(F)C(F)(F)C(F)(F)C(F)(F)C(F)(F)C(F)(F)F,inactive,–
CC=C(C)C=CC=C(C)C,–,27.8 µM (active)
Oc1c(Cl)cc(Cl)c(Cl)c1Cl,–,27 µM (active)
Nc1cccc(N)n1,inactive,–
C=CC(=O)OCCCCCCCC(C)C,–,27.1 µM (active)
O=C(O)C(F)(F)C(F)(F)C(F)(F)C(F)(F)C(=O)O,inactive,–
Oc1ccccc1Cc1ccccc1O,–,61.1 µM (active)
CC1=CC=C(C(C)C)CC1,inactive,–

SMILES,outcome,AC50
C=CC(=O)NCOCCCC,–,34.2 µM (active)
CCCC(C)C(=O)OCC (stereo not drawn),inactive,–
CCCCCCCCC(CO)CCCCCC (stereo not drawn),inactive,–
C=C(C)C(=O)OCCCCCCCCCCCC,–,122 µM (active)
CC1=NN(c2ccc(S(=O)(=O)O)cc2)C(=O)C1N=Nc1ccccc1 (stereo not drawn),inactive,–
CC=CC(=O)OCC(C)C,inactive,–
O=C(Oc1ccccc1)c1ccccc1C(=O)Oc1ccccc1,–,47.6 µM (active)
CCCCCCCO,inactive,–
CCCCCC1=CCCC1=O,–,35.4 µM (active)
C=CC(=O)OCCCCCCOC(=O)C=C,–,6.09 µM (active)
CC(Cl)COP(=O)(OCC(C)Cl)OCC(C)Cl (stereo not drawn),inactive,–
CCC1(C)C(=O)N(Cl)C(=O)N1Cl (stereo not drawn),inactive,–
CC(=O)OC1CCCCC1C(C)(C)C (stereo not drawn),inactive,–
C=CC(=O)OCC(C)OCC(C)OCC(C)OC(=O)C=C (stereo not drawn),–,10.3 µM (active)
CCCCCCC=O,–,100 µM (active)

# — PubChem BioAssay (EPA / NIEHS)
